Measurements taken from PubChem BioAssay (NCATS).
Where “and” joins values, the source holds several entries; their conditions need not be identical. Equal entries are not always repeated. Results filed as inconclusive are left out. Where a structure was tested more than once in an assay, its records may differ in their call. Calls of active or inactive are those of the source. Unless noted, calls come from the whole dose curve; as a rule, active = well fitted curve in the direction sought with a large enough effect; inconclusive = small, poorly fitted or top-dose-only effect, or another doubt; inactive = no such curve, though single readings can be large; an effect the other way counts as inactive or inconclusive.

Tests used:
[1] = molecular target: Glucocorticoid receptor (Homo sapiens) (UniProt P04150); assay: qHTS assay for small molecule agonists of glucocorticoid receptor signaling (AID 588532; active = well fitted curve in the direction sought with a large enough effect in the signal ratio, with a control signal flat; the % refers to the signal ratio;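 note: 100% = dexamethasone at 0.1 µM and 0% = DMSO only wells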); settings: HeLa MMTV-bla, beta-lactamase ratio, agonist, 18 h; stronger effect = higher value; percent of dexamethasone control, DMSO zero
In short: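 HeLa GRE-bla reporter cells; 18 h compound exposure at 37 C; 2 h CCF4 loading at room temperature; fluorescence at 460 and 530 nm; EC50 by Hill equation.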

[2] = molecular target: Peroxisome proliferator-activated receptor gamma (Homo sapiens) (UniProt P37231); assay: qHTS assay for small molecule agonists of peroxisome proliferator-activated receptor gamma signaling (AID 588536; active = well fitted curve in the direction sought with a large enough effect in the signal ratio, with a control signal flat, not every such curve was filed as active; the % refers to the signal ratio;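 note: 0% = DMSO basal wells and 100% = rosiglitazone at 2 µM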)
In short: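 Beta-lactamase reporter read-out: CCF4 fluorescence (ex 405, em 460/530 nm) after 2 h at RT. HEK293 GeneBLAzer cells were treated for 16 h at 37 C. Hill fits gave EC50 and efficacy versus 2 uM rosiglitazone (100%) and DMSO (0%).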

[3] = molecular target: Peroxisome proliferator-activated receptor gamma (Homo sapiens) (UniProt P37231); assay: qHTS assay for small molecule antagonists of peroxisome proliferator-activated receptor gamma signaling (AID 588537; active = well fitted inhibition curve with a large enough effect in the signal ratio, with a control signal flat, not every such curve was filed as active; the % refers to the signal ratio;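 note: reporter cells co-stimulated with 50 nM rosiglitazone agonist during compound treatment; % of control where 0% means no effect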)
In short: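 Fluorescence at 460 and 530 nm (405 nm excitation) reported beta-lactamase cleavage of CCF4 after 2 h room-temperature loading. HEK293 reporter cells in 1% charcoal/dextran-treated FBS had received compound and rosiglitazone for 16 h.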

[4] = qHTS assay for small molecule agonists of retinoid X receptor alpha signaling (AID 588544; calls by dose curve;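 for activation: 0% = DMSO basal wells and 100% = reference agonist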); settings: HEK293T RXRa-UAS-bla, beta-lactamase reporter, 18 h; 530 nm emission
[5] = molecular target: Retinoic acid receptor RXR-alpha (Homo sapiens) (UniProt P19793); assay: as above
[6] = molecular target: Thyroid hormone receptor beta (Homo sapiens) (UniProt P10828); assay: qHTS assay for small molecule agonists of thyroid hormone receptor beta signaling (AID 588545; calls by dose curve;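 note: 0% = DMSO only and 100% = 10 nM T3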)
In short: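 Stimulation of a TR-driven beta-lactamase reporter was quantified in GripTite HEK 293 cells. Compound series ran for 18 hrs; curves were normalized to T3 and DMSO controls and fitted to yield EC50.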

[7] = qHTS assay for small molecule antagonists of retinoid X receptor alpha signaling (AID 588546; active = well fitted inhibition curve with a large enough effect in the signal ratio, with a control signal flat, not every such curve was filed as active; the % refers to the signal ratio; note: potency is the fitted concentration of half-maximal effect;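 for max response: cells stimulated with 9-cis-retinoic acid as agonist; % is set by controls: 0 for no effect and ±100 for the full control effect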); settings: HEK293T RXRa-UAS-bla, beta-lactamase ratio, antagonist mode; measured here: W530 green channel, cytotoxicity proxy
In short: (§1)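 Beta-lactamase reporter inhibition, read as CCF4 fluorescence ratio (ex 405, em 460/530 nm) after 2 h at RT. HEK293T UAS-bla cells, 2500/well, were stimulated with 9-cis-RA at 500 or 100 nM final alongside test compound for 18 h at 37 C.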

[8] = molecular target: Retinoic acid receptor RXR-alpha (Homo sapiens) (UniProt P19793); assay: as above; settings: HEK293T RXRa-UAS-bla, beta-lactamase ratio, antagonist mode
In short: as §1

[9] = molecular target: Thyroid hormone receptor beta (Homo sapiens) (UniProt P10828); assay: qHTS assay for small molecule antagonists of thyroid hormone receptor beta signaling (AID 588547; active = well fitted inhibition curve with a large enough effect in the signal ratio, with a control signal flat, not every such curve was filed as active; the % refers to the signal ratio;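 note: cells stimulated with 0.4 nM T3 agonist during compound exposure; series mostly up to about 77 µM; % is set by controls: 0 for no effect and ±100 for the full control effect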); settings: TR-UAS-bla HEK293, beta-lactamase ratio, antagonist mode, 18 h
In short: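 TR-UAS-bla GripTite HEK293 cells in 2% charcoal/dextran FBS medium; compounds 0.59 nM to 92 uM with T3 at 0.4nM final, 18 h at 37 C. Beta-lactamase read by CCF4 fluorescence (460/530 nm); Hill fits gave IC50 and efficacy.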

[10] = qHTS assay for small molecule activators of the p53 signaling pathway (AID 651743; active = well fitted activation curve with a large enough effect in the signal ratio, not every such curve was filed as active; the % refers to the signal ratio; note: series mostly up to about 92 µM; % of control where 0% means no effect); settings: HCT-116 p53RE-bla, beta-lactamase FRET ratio, 16 h; activation: stronger effect = higher value
In short: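 Following 16 hours of compound exposure at 37 C, HCT-116 cells bearing the p53RE-bla reporter were loaded with LiveBLAzer B/G FRET substrate for 2 hours at room temperature and fluorescence intensity was recorded.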

[11] = qHTS assay for small molecule activators of the nuclear factor-kappa B (NF-kB) signaling pathway (AID 651749; active = well fitted activation curve with a large enough effect in the signal ratio; the % refers to the signal ratio; note: potency is the fitted concentration of half-maximal effect; for activation: series mostly up to about 77 µM; % of control where 0% means no effect); settings: NF-kB-bla ME-180 cells, beta-lactamase FRET ratio, 16 h; activation: stronger effect = higher value
In short: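 In this qHTS format, compounds acting as activators increase NF-kB-driven beta-lactamase in ME-180 cells, measured as disrupted FRET after 16 hr exposure at 37C and 5% CO2.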

[12] = qHTS assay for environmental chemicals that activate the Aryl hydrocarbon Receptor (AhR) signaling pathway (AID 651777); settings: 1A2-DRE human hepatoma cells, luciferase, 24 h; activation: stronger effect = higher value; note: % of control where 0% means no effect; nearly all actives have a fitted effect of over 15% in size
In short: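 Human hepatoma 1A2-DRE cells, stably carrying a dioxin response element and CYP1A2 promoter driving luciferase, were exposed to compounds for 24 hr at 37 C and 5% CO2. Luciferase signal was then read after 30 min One-Glo at room temperature.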

[13] = molecular target: Peroxisome proliferator-activated receptor alpha (Homo sapiens) (UniProt Q07869); assay: qHTS assay for small molecule agonists of the peroxisome proliferator-activated receptor alpha (PPARalpha) signaling pathway (AID 651778); settings: PathHunter PPARalpha complementation, chemiluminescence, 6 h; max response: stronger effect = higher value; note: % of control where 0% means no effect
In short: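 Enzyme-fragment complementation assay in which ligand-bound PPARalpha translocates and forms an active enzyme that generates chemiluminescence. Cells were plated overnight, exposed to compound for 6 hr at 37 C, and then given detection reagent for 60 min at room temperature.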

[14] = qHTS assay for small molecule agonists of the antioxidant response element (ARE) signaling pathway measured by Nrf2-dependant transcriptional activity (AID 720636; active = well fitted curve in the direction sought with a large enough effect in the repeat runs; an effect the other way counts as inactive or inconclusive; note: % of control where 0% means no effect)
In short: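 ARE-luc HepG2 cells carrying an Nrf2-responsive luciferase reporter were plated in medium with 1% dialyzed FBS, left 6 hr at 37 C to attach, then exposed to compound for 16 hr. Luciferase luminescence was read after ONE-Glo addition.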

[15] = qHTS assay for small molecule agonists of the antioxidant response element (ARE) signaling pathway measured by Nrf2-dependant transcriptional activity - cell viability counter screen (AID 720653; active = well fitted curve in the direction sought with a large enough effect in the repeat runs; an effect the other way counts as inactive or inconclusive; note: % is set by controls: 0 for no effect and ±100 for the full control effect); settings: ARE-bla HepG2 viability, CellTiter-Glo ATP luminescence, 16 h; max response: stronger effect = lower value
In short: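 ARE-bla HepG2 cells treated with compounds for 16 h at 37C; this counter screen measures viability as intracellular ATP by CellTiter-Glo luminescence after 30 min at room temperature.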

[16] = qHTS assay for cell viability of HEK293 cells (AID 743288); settings: ATP luminescence (CellTiter-Glo), 18 h; max response: stronger effect = lower value; note: nearly all actives have a fitted effect of over 50% in size; note: potency is the fitted concentration of half-maximal effect; for max response: % is set by controls: 0 for no effect and ±100 for the full control effect
In short: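 HEK293, 18 h, 37 C, ATP luminescence. Cells at 2,000/well were allowed at least 5 h to settle before dosing; CellTiter-Glo developed 30 min at RT.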

[17] = qHTS assay for cell viability of the p53RE-bla HCT-116 cell line (AID 743292); note: % is set by controls: 0 for no effect and ±100 for the full control effect; nearly all actives have a fitted effect of over 55% in size
In short: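 CellSensor p53RE-bla HCT-116 cells, 4,000/well, preincubated 5 h at 37 C, then exposed to compounds in DMSO for 16 h at 37 C. Viability read as CellTiter-Glo luminescence (intracellular ATP) after 30 min at room temperature.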

[18] = molecular target: Nuclear receptor subfamily 1 group I member 2 (Rattus norvegicus) (UniProt Q9R1A7); assay: qHTS assay for small molecule activators of the rat pregnane X receptor (rPXR) signaling pathway (AID 651751; call rule not given here; note: 0% is about no effect); settings: rPXR reporter cells, luciferase (One-Glo), 24 h
[19] = qHTS assay for small molecule activators of the human pregnane X receptor (PXR) signaling pathway (AID 720659; call rule not given here; note: 0% is about no effect)
[20] = qHTS assay for small molecule antagonists of peroxisome proliferator-activated receptor delta signaling (AID 588535); settings: HEK293T PPARd-UAS-bla, beta-lactamase FRET ratio, 18 h; 460 nm channel;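 note: cells co-treated with a PPAR-delta agonist as stimulator during compound exposure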
In short: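 Fluorescence from CCF4-loaded GeneBLAzer PPAR-delta-UAS-bla HEK293T cells (2 hrs RT loading) quantified reporter inhibition after an 18 hr, 37 C compound exposure across a titration.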

Chain of Peroxisome proliferator-activated receptor alpha (Homo sapiens) (Q07869 whole entry, looked up, the tested form may be a part): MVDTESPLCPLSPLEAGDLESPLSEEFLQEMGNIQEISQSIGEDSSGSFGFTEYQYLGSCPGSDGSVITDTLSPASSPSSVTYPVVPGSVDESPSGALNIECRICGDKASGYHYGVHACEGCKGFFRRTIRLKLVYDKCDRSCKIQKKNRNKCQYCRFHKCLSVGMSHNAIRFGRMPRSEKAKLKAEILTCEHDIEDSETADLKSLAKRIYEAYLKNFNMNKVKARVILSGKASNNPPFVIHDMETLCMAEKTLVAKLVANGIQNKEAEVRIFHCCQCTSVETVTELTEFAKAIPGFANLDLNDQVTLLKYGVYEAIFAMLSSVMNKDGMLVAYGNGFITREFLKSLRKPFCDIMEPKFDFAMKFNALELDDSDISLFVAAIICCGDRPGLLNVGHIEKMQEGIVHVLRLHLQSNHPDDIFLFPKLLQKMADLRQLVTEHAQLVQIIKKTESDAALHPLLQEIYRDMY
Chain of Thyroid hormone receptor beta (Homo sapiens) (P10828 whole entry, looked up): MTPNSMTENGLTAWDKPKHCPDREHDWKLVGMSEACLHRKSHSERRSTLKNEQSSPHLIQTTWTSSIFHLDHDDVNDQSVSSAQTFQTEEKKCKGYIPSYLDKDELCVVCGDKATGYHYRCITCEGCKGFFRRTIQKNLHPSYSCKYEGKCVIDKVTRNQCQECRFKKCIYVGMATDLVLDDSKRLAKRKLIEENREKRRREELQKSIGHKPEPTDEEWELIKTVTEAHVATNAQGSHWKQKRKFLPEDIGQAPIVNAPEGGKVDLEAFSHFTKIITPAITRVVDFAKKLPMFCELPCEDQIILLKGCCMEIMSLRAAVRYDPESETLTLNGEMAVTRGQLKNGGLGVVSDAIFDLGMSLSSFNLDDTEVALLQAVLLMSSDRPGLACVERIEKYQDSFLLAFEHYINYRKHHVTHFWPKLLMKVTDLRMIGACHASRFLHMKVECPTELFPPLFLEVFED
Chain of Glucocorticoid receptor (Homo sapiens) (P04150 whole entry, looked up): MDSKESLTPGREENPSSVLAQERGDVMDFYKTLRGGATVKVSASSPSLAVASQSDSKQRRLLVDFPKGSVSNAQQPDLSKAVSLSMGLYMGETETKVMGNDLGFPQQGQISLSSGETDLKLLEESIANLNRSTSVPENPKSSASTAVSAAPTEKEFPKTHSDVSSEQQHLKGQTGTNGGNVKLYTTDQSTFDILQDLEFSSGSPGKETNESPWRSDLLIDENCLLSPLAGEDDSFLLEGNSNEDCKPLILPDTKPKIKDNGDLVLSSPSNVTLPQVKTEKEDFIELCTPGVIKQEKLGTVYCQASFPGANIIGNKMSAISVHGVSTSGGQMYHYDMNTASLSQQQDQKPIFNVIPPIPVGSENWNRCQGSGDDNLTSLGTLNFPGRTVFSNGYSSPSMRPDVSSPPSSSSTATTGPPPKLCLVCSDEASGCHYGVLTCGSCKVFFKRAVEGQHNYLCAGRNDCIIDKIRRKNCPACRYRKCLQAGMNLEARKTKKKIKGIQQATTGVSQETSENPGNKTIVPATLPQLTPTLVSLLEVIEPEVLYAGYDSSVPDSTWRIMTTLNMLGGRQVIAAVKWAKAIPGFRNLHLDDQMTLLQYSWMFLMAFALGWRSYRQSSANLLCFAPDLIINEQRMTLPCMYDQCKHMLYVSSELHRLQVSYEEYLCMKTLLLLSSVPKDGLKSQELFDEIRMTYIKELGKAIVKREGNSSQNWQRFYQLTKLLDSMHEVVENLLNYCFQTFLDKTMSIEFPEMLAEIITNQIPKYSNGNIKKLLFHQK
Chain of Retinoic acid receptor RXR-alpha (Homo sapiens) (P19793 whole entry, looked up): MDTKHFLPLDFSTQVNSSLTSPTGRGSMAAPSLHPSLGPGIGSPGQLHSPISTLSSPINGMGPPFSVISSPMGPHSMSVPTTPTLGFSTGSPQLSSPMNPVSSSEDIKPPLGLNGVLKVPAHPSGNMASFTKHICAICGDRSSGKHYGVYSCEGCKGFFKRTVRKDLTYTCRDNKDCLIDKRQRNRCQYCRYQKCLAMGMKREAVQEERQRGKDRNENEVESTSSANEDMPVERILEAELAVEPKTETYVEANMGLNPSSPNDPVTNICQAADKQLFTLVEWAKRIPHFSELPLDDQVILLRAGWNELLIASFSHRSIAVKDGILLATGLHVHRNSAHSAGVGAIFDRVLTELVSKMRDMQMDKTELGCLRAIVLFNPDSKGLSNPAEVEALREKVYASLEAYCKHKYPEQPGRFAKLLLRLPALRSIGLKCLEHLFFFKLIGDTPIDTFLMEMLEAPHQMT
Chain of Nuclear receptor subfamily 1 group I member 2 (Rattus norvegicus) (Q9R1A7 whole entry, looked up): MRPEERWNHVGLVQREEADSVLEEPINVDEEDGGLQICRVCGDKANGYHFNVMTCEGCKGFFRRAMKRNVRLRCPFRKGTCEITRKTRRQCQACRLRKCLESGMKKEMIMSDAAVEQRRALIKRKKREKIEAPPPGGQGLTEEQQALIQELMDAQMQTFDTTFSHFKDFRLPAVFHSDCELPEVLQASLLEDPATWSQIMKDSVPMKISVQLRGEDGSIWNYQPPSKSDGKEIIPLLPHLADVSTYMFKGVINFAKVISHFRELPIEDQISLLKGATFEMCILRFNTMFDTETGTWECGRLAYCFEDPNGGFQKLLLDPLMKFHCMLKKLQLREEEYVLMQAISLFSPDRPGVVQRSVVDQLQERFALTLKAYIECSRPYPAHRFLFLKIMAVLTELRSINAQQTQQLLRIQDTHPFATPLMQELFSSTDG
Chain of Peroxisome proliferator-activated receptor gamma (Homo sapiens) (P37231 whole entry, looked up): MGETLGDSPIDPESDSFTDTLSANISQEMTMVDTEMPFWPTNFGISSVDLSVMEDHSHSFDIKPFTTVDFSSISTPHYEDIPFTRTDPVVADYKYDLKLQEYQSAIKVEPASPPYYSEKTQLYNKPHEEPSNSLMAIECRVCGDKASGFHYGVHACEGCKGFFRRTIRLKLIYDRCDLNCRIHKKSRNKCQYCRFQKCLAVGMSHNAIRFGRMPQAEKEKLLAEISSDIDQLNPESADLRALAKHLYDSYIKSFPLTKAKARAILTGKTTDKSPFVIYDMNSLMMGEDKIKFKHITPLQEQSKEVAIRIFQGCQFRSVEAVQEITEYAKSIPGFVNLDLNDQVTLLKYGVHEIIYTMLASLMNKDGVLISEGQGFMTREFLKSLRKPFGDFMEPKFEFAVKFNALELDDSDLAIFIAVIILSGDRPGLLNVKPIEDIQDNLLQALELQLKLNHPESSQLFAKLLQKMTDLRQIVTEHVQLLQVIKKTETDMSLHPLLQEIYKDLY

CCOC(=O)c1ccccc1C
-8.14%: max response [4]
inactive: activation [1] 10.9% | outcome [2] | Potency [3] | Potency [5] | Potency [6] | max response [8] 1.73% | activity change % (negative = inhibition) [9] -2.99% | activation [10] 2.88% | activation [11] 0.727% | activation [12] -0.718% | max response [13] -0.0686% | Potency [14] | max response [15] 0.0878% | max response [16] 0.0695% | Potency [17] | max response [18] 1% | outcome [19]
-9.25%: max response [7]

CCCCCc1ccc(N)cc1
inactive: outcome [2] | Potency [3] | Potency [5] | Potency [6] | max response [8] -25% | activity change % (negative = inhibition) [9] 0.338% | activation [10] 9.16% | activation [11] 1.37% | activation [12] 1.05% | max response [13] -1.26% | Potency [14] | max response [15] 5.18% | max response [16] -6.55% | Potency [17] | max response [18] 1.5% | outcome [19]
-0.233%: max response [4]
-8.57%: max response [7]
19.2%: max response [20]

Cn1sccc1=O
inactive: activation [1] 2.87% | outcome [2] | max response [8] 7.99% | activity change % (negative = inhibition) [9] -11.2% | activation [12] -0.202% | max response [13] -2.31% | Potency [14] | max response [15] -9.28% | max response [16] -4.03% | Potency [17]
-3.21%: max response [20]
-13.8%: max response [7]

CC1(C)C(=O)NC(=O)N1CO
-6.79%: max response [7]
-10.3%: max response [4]
11.7%: max response [20]
inactive: activation [1] -5.05% | outcome [2] | Potency [3] | Potency [5] | Potency [6] | max response [8] -4.89% | activation [10] -0.511% | activation [11] -2.55% | activation [12] 1.93% | max response [13] -1.57% | Potency [14] | max response [15] -2.23% | max response [16] -2.85% | Potency [17] | max response [18] 1.33% | outcome [19]

c1ccc2cc3c(ccc4ccccc43)cc2c1
inactive: Potency [3] | Potency [5] | Potency [6] | max response [8] -3.27% | activity change % (negative = inhibition) [9] -17.7% | max response [13] -0.566% | max response [15] -18.2% | max response [16] -8% | Potency [17]
-11.9%: max response [7]
4.49%: max response [4]

Brc1ccc(Br)c(Br)c1
0.274%: max response [4]
-16.3%: max response [7]
inactive: outcome [2] | Potency [3] | Potency [5] | Potency [6] | max response [8] -14.6% | activity change % (negative = inhibition) [9] -13.9% | activation [10] -2.82% | activation [11] -0.374% | activation [12] 2.73% | max response [13] -4.16% | Potency [14] | max response [15] -18% | max response [16] -15.6% | Potency [17] | max response [18] -1.74% | outcome [19]

C[C@]12CCC(=O)C=C1CC[C@@H]1[C@@H]2[C@@H](O)C[C@]2(C=O)[C@@H](C(=O)CO)CC[C@@H]12
19.7%: max response [4]
inactive: outcome [2] | Potency [3] | Potency [5] | max response [8] 1.07% | activity change % (negative = inhibition) [9] 7.91% | activation [10] -0.611% | activation [11] -3.08% | activation [12] -0.37% | max response [13] 0.506% | max response [15] -8.31% | max response [16] -8.63% | Potency [17] | max response [18] -0.971% | outcome [19]
-18.8%: max response [7]

CCCCCCCCCC[N+](C)(C)Cc1ccccc1
16%: max response [7]
active: Potency [8] 35.5 µM
inactive: activation [1] -4.12% | outcome [2] | Potency [3] | Potency [6] | activation [10] 6.02% | activation [11] 4.29% | activation [12] 0.379% | max response [13] 7.43% | Potency [14] | max response [16] -27.5% | max response [18] -4.11% | outcome [19]

O=S(c1ccc(Cl)cc1)c1cc(Cl)c(Cl)cc1Cl (centres undefined)
active: Potency [11] 7.94 µM
inactive: activation [1] 1.68% | Potency [6] | activity change % (negative = inhibition) [9] -2.9% | activation [10] 3.87% | activation [12] 0.902% | max response [13] -1.31% | Potency [14] | max response [15] -25.7% | max response [16] -14.5% | Potency [17]
14.8%: max response [20]

O=C(O)CN(CCCN(CC(=O)O)CC(=O)O)CC(=O)O
inactive: activation [1] 16.2% | Potency [5] | Potency [6] | activation [11] 0.672% | activation [12] 0.0297% | max response [13] 0.851% | Potency [14] | max response [15] -7.74% | max response [16] -11% | Potency [17] | max response [18] -5.79% | outcome [19]
-16.9%: max response [4]
-69.3%: max response [20]

CCCCCCCC/C=C\CCCCCCCCCCCCC
4.69%: max response [4]
20.5%: max response [20]
-11.4%: max response [7]
inactive: activation [1] -8.32% | outcome [2] | Potency [3] | Potency [5] | Potency [6] | activation [11] -1.6% | activation [12] -0.312% | max response [13] -1.02% | Potency [14] | max response [15] 1.5% | max response [16] -4.21% | Potency [17] | max response [18] -1.72% | outcome [19]

CCCCOCC(C)O (centres undefined)
inactive: activation [1] -3.25% | outcome [2] | Potency [3] | Potency [5] | Potency [6] | activity change % (negative = inhibition) [9] -39.6% and 0.784% | activation [10] -6.14% | activation [11] 0.734% and -0.5% | activation [12] 1.48% and -0.559% | max response [13] 0.397% and 0.0173% | Potency [14] | max response [15] -1.21% and -1.7% | max response [16] -2.11% | Potency [17] | max response [18] 5.94% and 2.87%
12% and -0.638%: max response [7]
-5.52%: max response [4]
active: Potency [16] 1.41 mM
